Screening data as filed in PubChem BioAssay.
Only some compounds are listed: those with a hit (about 27% of all), similar ones and a draw of the others.
CYP2C9 act: activators of human CYP2C9 | P11712 | recombinant CYP2C9, luciferin-H conversion, luminescence; active compounds read high; factor 1 = untreated enzyme, 0 = blocked | activation factor at 5 µM | 96,000 tested, 1.4% active;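 active = activation factor of 2 or more for CYP2C9 at a 5 µM dose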;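 also: 0 = sulfaphenazole-blocked wells and 1 = vehicle-only wells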
Target sequence (P11712 whole entry, looked up): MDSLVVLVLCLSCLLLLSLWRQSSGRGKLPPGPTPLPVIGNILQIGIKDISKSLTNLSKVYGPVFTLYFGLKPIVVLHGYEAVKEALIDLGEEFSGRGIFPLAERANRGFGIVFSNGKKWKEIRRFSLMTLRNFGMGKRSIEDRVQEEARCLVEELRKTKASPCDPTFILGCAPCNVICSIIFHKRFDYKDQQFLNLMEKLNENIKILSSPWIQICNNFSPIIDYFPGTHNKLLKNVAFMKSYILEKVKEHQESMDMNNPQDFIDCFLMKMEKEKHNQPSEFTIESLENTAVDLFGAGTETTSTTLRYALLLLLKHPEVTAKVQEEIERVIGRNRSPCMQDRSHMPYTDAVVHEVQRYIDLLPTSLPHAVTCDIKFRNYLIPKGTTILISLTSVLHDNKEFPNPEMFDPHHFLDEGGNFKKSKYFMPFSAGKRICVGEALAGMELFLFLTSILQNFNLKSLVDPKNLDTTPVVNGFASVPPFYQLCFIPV
Cav3 T inh: human Cav3.2 channel inhibition, primary screen; O95180; Cav3.2-expressing cells, Fluo-4 calcium fluorescence FDSS; active compounds read low; B-score at 10 µM; 100,000 tested, 4% active; AID 449739;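 active = single-dose well whose peak fluorescence ratio is a statistical outlier from its plate by either plate-standardised score or position-corrected B-score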
CYP2C19 inh: blocks human cytochrome P450 2C19. P33261. CYP2C19 Supersomes, luciferin-H EGE luminescence, 30 min. inhibition, % at 5 µM. 96,000 tested, 21% active. AID 778;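 active = CYP2C19 inhibition above a set limit at 5 µM in the primary screen, cut at about 50% in these data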;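 also: plate controls were negative control wells for no effect and 2.5 mM tranylcypromine positive control for full effect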
CYP2C9 inhib: human CYP2C9 inhibition. P11712. CYP2C9 Supersomes, luciferin-H conversion, luminescence. inhibition, % at 5 µM. 96,000 tested, 20% active;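 active = blocking of liver enzyme CYP2C9 beyond about 50% at 5 µM, limit read from the data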
CYP2C19 activ: activators of human cytochrome P450 2C19. P33261. recombinant CYP2C19, luciferin-H EGE luminescence; active compounds read high; 0 = fully inhibited enzyme, 1 = untreated enzyme. activation factor at 5 µM. 96,000 tested, under 10 active. AID 1025;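 active = activation factor of at least 2 at 5 µM in the primary screen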;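 also: 0 = wells with 2.5 mM tranylcypromine and 1 = vehicle-only wells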
Active calls of the source: *; x = no result given.

SMILES	CYP2C9 act	Cav3 T inh	CYP2C19 inh	CYP2C9 inhib	CYP2C19 activ
CC(O)[C@H]1CNC(=O)C(=O)N1CC1(c2ccccc2)CC1 (some centres undefined)	x	-1.32	x	x	x
O=C(NCc1ccccc1)c1cc(-c2cccs2)on1	1.3	-0.439	27.6	-28.6	0.7
Cc1ccc(S(=O)(=O)N2CCOCC2)cc1C(=O)NCc1ccc2c(c1)OCO2	0.5	1.13	24.6	48.0	0.8
CC1Cc2ccccc2N1c1ncnc2c1nnn2Cc1ccccc1 (centres undefined)	0.4	-1.53	46.8	64.7*	0.5
C=CCc1cc(C)cc(C)c1OCCn1cncn1	x	1.08	x	x	x
CN(Cc1ccccc1)c1nc2c(c(=O)n(C)c(=O)n2C)n1CCCc1ccccc1	0	-6.25*	88.5*	97.0*	0.1
O=C(NCc1ccco1)c1ccc(COc2ccccc2Cl)cc1	1	-2	16.4	4.6	0.8
O=C(CCCC(=O)N(CC(=O)NC1CCCCC1)Cc1ccco1)Nc1ccccn1	0.9	1.37	6.5	10.2	0.9
COC(=O)C(CCCCN1C(=O)C2C3C=CC(C3)C2C1=O)N1C(=O)C2C3C=CC(C3)C2C1=O (centres undefined)	0.4	1.14	46.9	59.1*	0.5
CCO[C@H]1OC(C(=O)NCc2ccccc2)=C[C@@H](c2cn(C(C)=O)c3ccccc23)[C@@H]1CCCO	x	0.0128	x	x	x
Fc1ccccc1CSc1nncn1NCc1cccs1	x	0.75	x	x	x
Cn1c(=O)cc(OCC(=O)Nc2ccccn2)c2ccccc21	0.7	0.88	52.6*	34.6	0.5
Cc1ccc(C)c(Cn2nnc3c(=O)[nH]c(C4CCCN(C(=O)C5CCC5)C4)nc32)c1 (centres undefined)	0.6	-0.832	28.0	42.9	0.7
FC(F)(F)c1nc(Oc2ccccc2)c2ccccc2n1	0.7	-0.819	38.1	32.8	0.6
CCCCC(CC)CNC(=O)c1cccs1 (centres undefined)	0.1	-1.31	87.8*	90.9*	0.1
Cc1ccc(Oc2ccc3c(c2)C(=O)N(c2ccc(S(=O)(=O)Nc4nccs4)cc2)C3=O)cc1	0.4	0.0259	21.9	63.5*	0.8
CCOc1ccccc1Oc1coc2cc(O)ccc2c1=O	3.1*	-1.34	29.7	-211.0	0.7
COc1ccc(S(=O)(=O)NCCSC(C)(C)C)c(Cl)c1Cl	3.2*	-3.27	94.5*	-217.7	0.1
CCOC(=O)c1ccc(NC(=O)CCc2nc(-c3ccc(C)cc3)no2)cc1	0.1	-3.02	70.1*	94.2*	0.3
CSc1ccccc1NC(=O)c1cc(C)on1	2.4*	0.0242	18.1	-142.7	0.8
CCn1c(COc2ccccc2C)nnc1SCC(=O)N1CCN(c2ccccc2)CC1	1	-2	-1.2	-0.9	1
Cc1cc(NC(=O)CS(=O)(=O)c2cn(Cc3ccccc3Cl)c3ccccc23)no1	0.3	-2.07	40.2	67.6*	0.6
N#Cc1c2c(c(NCCN3CCOCC3)n3c1nc1ccccc13)CCCC2	0.1	-0.0285	53.0*	86.0*	0.5
COc1cccc(CNC(=O)c2ccc3nc[nH]c3c2)c1	1.1	-0.681	38.1	-8.4	0.6
COc1ccccc1NC(=O)COC(=O)c1ccc(S(=O)(=O)NCc2ccco2)cc1	0.2	-0.177	6.7	82.4*	0.9
SMILES	CYP2C9 act	Cav3 T inh	CYP2C19 inh	CYP2C9 inhib	CYP2C19 activ
Cc1ccc(Cl)cc1N1CCN(S(=O)(=O)c2ccc3c(c2)OCCO3)CC1	0.2	-5.22*	45.9	79.5*	0.5
CCC(=O)N1CCN(c2nc(-c3ccc(Cl)cc3)cs2)CC1	x	0.918	x	x	x
O=C(CCn1ccc2ccccc21)Nc1ccc(N2CCOCC2)cc1	0.7	0.402	55.2*	27.9	0.4
CCCCCC(C)n1[nH]c(=O)c2c(C)cc(C)nc21 (centres undefined)	0.3	x	97.9*	65.6*	0
C=CCn1c2ccccc2c2nnc(SCN3C(=O)c4ccccc4C3=O)nc21	0.2	-0.303	90.2*	78.6*	0.1
O=C(Nc1ccn(Cc2c(F)c(F)cc(F)c2F)n1)c1ccc(COc2cc(Cl)ccc2Cl)o1	0.8	-2.65	13.1	19.3	0.9
CCN(CC)CCNC(=O)Cn1c(-c2ccccn2)nc2ccccc21	1.1	0.491	-11.8	-5.6	1.1
O=C(CSc1ncn[nH]1)NC1CC2CCC1C2 (centres undefined)	1	0.502	53.2*	1.4	0.5
O=C(CS(=O)(=O)c1ccccc1)c1ccc2c(c1)OCCO2	1.8	0.582	70.3*	-83.9	0.3
CC1=C(C(=O)NCCCOC(C)C)C2(CCC(C)CC2)OC1=O (centres undefined)	0.9	0.695	63.8*	13.6	0.4
c1ccc(CNCc2ccc3c(c2)OCO3)nc1	x	0.295	x	x	x
CC(C)NC(=O)C(Sc1ccccc1)c1ccccc1 (centres undefined)	0.4	-0.291	96.3*	62.1*	0
CN(C(=O)CSc1nc2c(c(=O)[nH]1)CCCC2)C1CCCCC1	0.3	0.883	21.8	69.3*	0.8
CC(C)c1c(O)nc(SCC(=O)Nc2ccc3c(c2)CCC3)[nH]c1=O	0.8	-1.56	7.7	22.3	0.9
O=C(CN1CCCCC1)Nc1cc(Cl)ccc1Cl	2.2*	-0.241	63.2*	-117.8	0.4
Cc1cc(/C=N/n2cnnc2)c(C)n1-c1cccc(Cl)c1	0	x	99.4*	95.2*	0
COc1ccc(-c2cc(=O)oc3cc(OC(C)C(=O)O)ccc23)cc1 (centres undefined)	0.7	0.071	0.6	26.8	1
O=C(c1ccncc1)N1CCN(C(=O)c2cccs2)CC1	0.7	0.257	71.6*	33.9	0.3
Cc1cc(C)nc(N2CCCC(C(=O)NCc3cccc(C(F)(F)F)c3)C2)n1 (centres undefined)	2.1*	-0.943	22.4	-108.0	0.8
COc1ccccc1N1CCN(C(c2cccs2)c2nnnn2C2CCCC2)CC1 (centres undefined)	0.1	-1.13	93.9*	88.2*	0.1
COC(=O)C1C(=O)C=C(N2CCOCC2)CC1(C)C (centres undefined)	1.2	0.631	-16.5	-18.7	1.2
CC(OC(=O)c1nn(C)c(=O)c2ccccc12)C(=O)NCc1ccc2c(c1)OCO2 (centres undefined)	0.2	-1.04	38.1	77.5*	0.6
CCC(C)(C(=O)Nc1ccc2c(c1)OCCO2)N(C(C)=O)c1ccc(C(N)=O)cc1 (centres undefined)	0.8	-0.882	10.1	19.1	0.9
CCOc1ccc(N2C(=O)CC(NCc3ccc(F)cc3)C2=O)cc1 (centres undefined)	0.9	0.641	16.0	14.9	0.8
C=CCn1c(SCc2c(C)noc2C)nc2sc3c(c2c1=O)CCCC3	0.2	-3.76*	22.1	77.6*	0.8
